# Bioassay records as filed in PubChem BioAssay.
# An excerpt weighted towards active compounds, which were near 12% of everything screened.
# Cycloheximide cs – affects cycloheximide protein synthesis inhibition readout, counter-screen. cell reporter, cycloheximide protein synthesis inhibition counterscreen. max response, %. actives 12% (n = 300,000). AID 2314; in the data active = max response mostly above about 13%, no sharp cut-off; inactive = mostly below about 14%; also: read at 38.3 µM for the half of the compounds with a filed dose; 0% is about no effect
# Shiga inhibitor – inhibitors of Shiga toxin in Vero cells; actives 9.2% (n = 290,000); Vero cells, Shiga toxin protein synthesis inhibition reporter; inhibition, % at 38.7 µM; in the data active = inhibition mostly above about 28%, no sharp cut-off; inactive = mostly below about 43%; also: 0% is about no effect
# Marburg entry inh – Marburg virus entry inhibition. Marburg virus pseudotyped entry inhibition, cell reporter. Potency, µM (titrated, usually from 37.8 µM), without a hit: at the top dose activity change, negative = inhibition, hits mostly inhibitors. actives 1.8% (n = 300,000). AID 540276; calls by dose curve; tested in HEK293 cells; also: potency is read from the fitted curve at half-maximal effect; % is scaled to controls: 0 for no effect and ±100 for the full control effect
# Lassa entry inh – blocks Lassa virus binding to or entry into cells; Lassa virus pseudotype entry inhibition, cell reporter; actives 1.2% (n = 300,000); AID 540256; Potency, µM (titrated, usually from 37.9 µM), for inactives: at the top dose activity change, negative = inhibition, hits mostly inhibitors; calls by dose curve; tested in HEK293 cells; also: potency is read from the fitted curve at half-maximal effect; % is scaled to controls: 0 for no effect and ±100 for the full control effect; nearly all actives have a fitted effect of over 50% in size
# The depositor's hits bear a star; ? = inconclusive; nt = no result shown; [ ] = remark or other dose.
SMILES,Cycloheximide cs,Shiga inhibitor,Marburg entry inh,Lassa entry inh
O=C(C1CCC(=O)N(C2CCCC2)C1)N1CCN(Cc2cccc(Cl)c2)CC1 (stereo unspecified),-2.4,-4.6,29.4%,-11.9%
NC(=O)c1cnn(C2CCS(=O)(=O)C2)c1 (stereo unspecified),11.4,29.2,nt,nt
Fc1ccc(N/N=C/C=C/c2ccccc2)c(F)c1,32.3*,34.3*,?,15.8%
COc1cc(C(O)CO)ccc1OS(=O)(=O)O (stereo unspecified),nt,nt,?,13.8%
CCn1c(=O)c(-c2nc3ccccc3[nH]2)c(O)c2ccccc21,21.9*,34.9,-18.6%[46.1 µM],15.9%[46.1 µM]
COc1cc(OC)cc(C(=O)Nc2ccc3oc(-c4ccccc4C)nc3c2)c1,nt,nt,nt,1.1%[46.1 µM]
O=C1/C(=C/c2ccccc2)Oc2cc(OC(=O)N3CCOCC3)ccc21,18.6*,10.5,3.9%,15.3%
Cc1cccc(-n2c(O)c(/C=C3/C(c4ccccc4)=Nc4ccccc43)c(=O)[nH]c2=O)c1,20.0*,32.3*,nt,nt
CCCCS/C(N)=N/N=C/c1cc(C)ccc1O,44.4*,82.2*,-0.3%,16.8%
CCN(CC)C(=S)SC1CCCCN(C(=O)c2ccccc2)C1=O (stereo unspecified),35.8*,57.2*,nt,nt
Cc1csc(NC(=O)Cc2coc3cc(C)c(C(C)C)cc23)n1,-2.1,-10.9,3.98µM*,2.82µM*
CC(=O)Oc1cccc(C(=O)Nc2ccc(NC(=O)c3cccs3)cc2)c1,41.6*,162.7*,-22.8%,2.3%
COc1ccc(NC(=O)CCCc2ccccc2)cc1OC,53.9*,89.3*,?,1.0%[46.1 µM]
Cc1ccc(N=Nc2c(C)[nH]n(C(N)=S)c2=O)cc1C,26.0*,157.6*,15.3%,?
O=C1C2CC=CCC2C(=O)N1Cc1nnc(-c2ccccc2Br)o1 (stereo unspecified),26.1*,67.7*,4.1%[46.1 µM],14.2%
O=C(Cc1ccccc1F)Nc1nc2ccccc2[nH]1,24.1*,41.5,28.4%[46.1 µM],19.5%
CCOC(=O)NC(=O)/C(C#N)=C\Nc1ccc(Cl)cc1Cl,31.9*,25.6,-1.9%[46.1 µM],-1.7%[46.1 µM]
CC1CN(C(=O)CCCN2C(=O)c3ccccc3C2=O)CC(C)O1 (stereo unspecified),-2.9,-4.9,nt,nt
O=C1C2C3C=CC(CC3)C2C(=O)N1/N=C/c1ccco1 (stereo unspecified),16.5*,25.9,-0.5%[46.1 µM],nt
CC1CC(C)CN(C(=O)CSc2nnc(-c3ccc(F)cc3)o2)C1 (stereo unspecified),-8.5,-5.2,nt,nt
O=C(NC(=S)Nc1cnc2ccccc2c1)c1ccccc1,47.5*,62.8*,nt,nt
O=C(O)c1cc(N/N=C/c2cccc3ccccc23)ccc1Cl,102.8*,114.2*,25.7%[46.1 µM],nt
C/C(=N\NC(=O)Cn1cc([N+](=O)[O-])cn1)c1ccco1,-3.1,22.4,-5.8%,nt
Cc1ccc(OCc2ccc(C(=O)NCC3CCCO3)cc2)cc1 (stereo unspecified),-3.2,35.5,nt,nt
O=C(NCCCN1CCOCC1)c1ccc(Cl)cc1Cl,17.3*,23.1,nt,nt
SMILES,Cycloheximide cs,Shiga inhibitor,Marburg entry inh,Lassa entry inh
CC(=O)Nc1ccc(/C=C/c2nc3ccccc3o2)cc1,53.7*,100.9*,nt,nt
Cc1cc(NCCN2CCOCC2)n2ncc(-c3ccccc3)c2n1,28.2*,41.2*,?,?
COc1ccc(NC(=O)Nc2cccc([N+](=O)[O-])c2)cc1Cl,30.2*,26.8,?,-15.4%
COCCC(=O)N1CCCC(CCC(=O)NCc2ccc(F)c(F)c2)C1 (stereo unspecified),16.9*,79.4*,4.7%[46.1 µM],20.2%[46.1 µM]
O=C(c1ccc2[nH]c(=O)c(=O)[nH]c2c1)N1CCc2ccccc21,-3.1,-7.3,nt,nt
Cc1cc(C(F)(F)F)cc(NNC(=O)NC(=O)c2c(F)cccc2Cl)n1,-2.4,-17.8,7.08µM*,?
CCOC(=O)/C(=N/Nc1ccc(OC)cc1)Sc1nnc(CCc2ccccc2)n1-c1ccccc1,30.9*,-23.1,33.2%,?
CC1CCC(NCCc2ccc3c(c2)OCO3)CC1 (stereo unspecified),-1.9,-9.4,16.4µM*,7.8%
Cc1ccc(N/C=C/C(=O)c2ccco2)c(O)c1,60.1*,69.7*,nt,nt
CCc1ccccc1NC(=O)c1cc(-c2cccs2)on1,17.3*,38.1,-5.6%[46.1 µM],3.0%
COc1ccc(OC)c(NC(=O)c2c(NCc3ccc(N(C)C)cc3)sc3c2CCCC3)c1,nt,nt,nt,-11.7%[46.1 µM]
CCOC(=O)C1=C(CN(C)Cc2ccccc2)NC(=O)NC1c1ccc(OC(C)C)cc1 (stereo unspecified),nt,nt,?,-27.0%[46.1 µM]
N#CCC(=O)Nc1ccc(C(=O)NCCc2c[nH]c3ccccc23)cc1,1.2,-6.5,-8.0%[46.1 µM],3.3%[46.1 µM]
Cc1ccc(-c2cc(-c3ccccc3)nc(NN)n2)cc1,-1.9,-2.8,?,-24.3%[46.1 µM]
CC(=O)c1ccc(N2CCCCC2)c(F)c1,15.8*,-5.4,-18.9%[14.2 µM],17.9%
Cc1c(C(=O)OCCOc2ccccc2)[nH]c2c1C(=O)CC(c1ccccc1Cl)C2 (stereo unspecified),nt,nt,?,-11.6%[46.1 µM]
CCC(C)NC(=O)c1cc(-c2ccc(OC)cc2)on1 (stereo unspecified),28.7*,66.4*,?,?
Cc1cccc(OCC(=O)Nc2ccc3c(c2)C(=O)NC3=O)c1,10.4,17.5,nt,nt
CC(=O)Nc1ccc(-c2nc3c(C)cccc3[nH]2)cc1,44.6*,109.6*,?,-3.9%
CC1(C)CNC(=O)c2sc(NC(=O)c3ccccc3)nc2C1,51.1*,109.5*,6.7%[46.1 µM],2.2%
C=CCNc1nc(-c2cccs2)c(CC(=O)O)s1,-2.2,-0.9,15.3%[46.1 µM],-0.1%
CC(=O)Nc1sc(NC(=O)c2ccccc2)nc1-c1cccs1,20.8,13.7,-6.8%,25.0%
O=c1n(Cc2ccccc2)nc2n1-c1ccccc1SC2,27.7*,49.4*,nt,nt
Cn1ccc2cc(NC(=O)Nc3cccnc3)ccc21,29.6*,48.8*,nt,nt
CN(C)CCNC(=O)CCCN1C(=O)c2cccnc2Oc2ccc(Cl)cc21,nt,nt,nt,29.1%[46.1 µM]
SMILES,Cycloheximide cs,Shiga inhibitor,Marburg entry inh,Lassa entry inh
Oc1cccc2ccc(N3CCOCC3)nc12,24.5*,27.9,nt,nt
O=C(CCCOc1ccc(Cl)cc1)N1CCOCC1,10.5,30.4*,?,10.7%
CCOC(=O)N=Nc1c(O)n(C)c2ccccc12,9.9,25.6,?,10.6%
O=C1CCCC2=C1C(c1ccc(O)c(O)c1)Nc1ccc3ncccc3c12 (stereo unspecified),13.9,33.3*,-11.2%[46.1 µM],11.5%[46.1 µM]
Cc1ccc(S(=O)(=O)NCc2ccccc2)cc1C(=O)NC(C)c1ccc(S(N)(=O)=O)cc1 (stereo unspecified),nt,nt,16.8%[46.1 µM],-7.0%
COc1ccc(OC)c(NC(=O)c2ccc(-c3nc(CSc4ccccc4)c(C)o3)cc2)c1,nt,nt,nt,2.9%[46.1 µM]
O=C(CSc1nnc(-c2ccco2)o1)c1ccccc1Cl,16.8*,31.1,34.0%[46.1 µM],?
CCc1ccc(N2CC(C(=O)Nc3ccc(S(=O)(=O)N4CCOCC4)cc3)CC2=O)cc1 (stereo unspecified),nt,nt,-22.8%,-28.6%
COc1ccc(CNC(=O)c2c(N)n(CCCN3CCOCC3)c3nc4ccccc4nc23)cc1,-3.6,-5.1,16.4µM*,23.1µM*
N#CCC(=O)N/N=C/c1cn(Cc2ccc(Cl)c(Cl)c2)c2ccccc12,1.4,-18.0,?,?
Cc1ccc([N+](=O)[O-])cc1N/C=C/C(=O)c1ccco1,64.7*,124.5*,?,11.6µM*
